The values that follow come from the supplement of paper PMC9262897, “Low-cost anti-mycobacterial drug discovery using engineered E. coli” (Nature Communications, 2022).

SMILES strings stand for the structures. Structures can show the parent of a compound that is named as a salt. ± gives the standard deviation of the averaged measurements.

In the assay the test system is E. coli TESEC Alr+ wild-type control. Put plainly: growth (OD600 after 10 h); higher = more growth (less inhibition). Particulars: compound 0.1 mM; raw OD600 reference: median of DMSO wells 0.49, cell-free background 0.052. The method, then:
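TESEC Mtb Alr E. coli (ΔaraC ΔtolC ΔentC Δalr ΔdadX, arabinose-inducible Mtb Alr) or the Alr+ wild-type control strain, grown in defined M9-fructose medium without D-alanine in 96-well plates with Prestwick library compounds at 0.1 mM and 1% DMSO. Low Alr induction is 0.1 µM arabinose and high induction is 10 mM arabinose.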
The compound `CC(Cc1ccc(O)cc1)NCC(O)c1cc(O)cc(O)c1` (stereo not given) [Fenoterol hydrobromide] came in with a growth of 0.575 ± 0.046.
Then `C[N+]1([O-])[C@@H]2C[C@@H](OC(=O)[C@H](CO)c3ccccc3)C[C@H]1[C@@H]1O[C@@H]12` (stereo not given in full) [Scopolamin-N-oxide hydrobromide], with 0.472 ± 0.045.
The figure for `O=C(O)CCCc1ccc(N(CCCl)CCCl)cc1` [Chlorambucil] is 0.537 ± 0.095.
The compound `COc1ccc2c(c1)[C@]13CCCC[C@@H]1[C@H](C2)N(C)CC3` [Dextromethorphan hydrobromide monohydrate] yielded a growth of 0.469 ± 0.03.
Then `COc1ccc(C(=O)N2CCCC2=O)cc1` [Aniracetam], with 0.467 ± 0.054.
`CC(=O)OCC1=C(C(=O)O)N2C(=O)[C@@H](N)[C@H]2SC1` [Cephalosporanic acid, 7-amino]: the growth came to 0.649 ± 0.029.
The compound `Oc1cc(Cl)ccc1Oc1ccc(Cl)cc1Cl` [Triclosan] gave a growth of 0.0516 ± 0.0015.
`CCN(C)C(=O)Oc1cccc([C@H](C)N(C)C)c1` [Rivastigmine] returned a growth of 0.504 ± 0.066.
Then `CC(C)(N)Cc1ccccc1` [Phentermine hydrochloride], with 0.603 ± 0.13.
In turn, `CC(Cc1ccccc1)NCCC(c1ccccc1)c1ccccc1` (stereo not given) [Prenylamine lactate] displayed a growth of 0.0478 ± 0.00061.
Compound `CCC1=C[C@H]2CN3CCc4c([nH]c5ccccc45)[C@](C(=O)OC)(C2)[C@H]13` [Catharanthine] came in with a growth of 0.4419 ± 0.0012.
The figure for `CN(C)[C@@H]1C(=O)C(C(N)=O)=C(O)[C@@]2(O)C(=O)C3=C(O)c4c(O)cccc4[C@@](C)(O)[C@H]3C[C@@H]12` [Tetracycline hydrochloride] is 0.0518 ± 0.0007; for `C1CCc2nnnn2CC1` [Pentylenetetrazole] it is 0.46 ± 0.054; for `O=c1c2ccccc2[se]n1-c1ccccc1` [Ebselen] it is 0.538 ± 0.076.
The figure for `CC(NC(C)(C)C)C(=O)c1cccc(Cl)c1` (stereo not given) [Bupropion hydrochloride] is 0.46 ± 0.026; for `CN(C)C(=O)Oc1ccc[n+](C)c1` [Pyridostigmine iodide] it is 0.436 ± 0.011; for `C=CC[C@]1(O)CC[C@H]2[C@@H]3CCC4=CC(=O)CCC4=C3C=C[C@@]21C` [Altrenogest] it is 0.293 ± 0.0069.
Turning to `COP(=O)(OC)C(O)C(Cl)(Cl)Cl` (stereo not given) [Trichlorfon], the growth turned out to be 0.505 ± 0.046.
The figure for `CC(O)(CS(=O)(=O)c1ccc(F)cc1)C(=O)Nc1ccc(C#N)c(C(F)(F)F)c1` (stereo not given) [Bicalutamide] is 0.3777 ± 0.0027; for `NC(=O)C[S+]([O-])C(c1ccccc1)c1ccccc1` (stereo not given) [Modafinil] it is 0.634 ± 0.016; for `c1ccc2c(c1)Nc1ccccc1S2` [Phenothiazine] it is 0.457 ± 0.0082.
Regarding `NCC(CC(=O)O)c1ccc(Cl)cc1` (racemic) [Baclofen (R,S)], the growth was 0.456 ± 0.038.
Then `CNCC(O)c1ccc(O)cc1` (racemic) [(+,-)-Synephrine], with 0.58 ± 0.057; and `C[N+]1(C)CCCC(OC(=O)C(O)(c2ccccc2)c2ccccc2)C1` (stereo not given) [Mepenzolate bromide], with 0.435 ± 0.012.
`C=CCN1CC[C@]23c4c5ccc(O)c4O[C@H]2C(=O)CC[C@@]3(O)[C@H]1C5` [Naloxone hydrochloride] yielded a growth of 0.479 ± 0.016.
Compound `Clc1ccc(C(OCCN2CCCCC2)c2ccccc2)cc1` (stereo not given) [Cloperastine hydrochloride] had a growth of 0.413 ± 0.033.
For the compound `CN(C)C(=O)Oc1cccc([N+](C)(C)C)c1` [Neostigmine bromide], the growth stood at 0.563 ± 0.068.
The figure for `CCC1(C)CC(=O)NC(=O)C1` [Bemegride] is 0.467 ± 0.024.
Compound `O=c1[nH]c2ccccc2n1C1CCN(CCCC(c2ccc(F)cc2)c2ccc(F)cc2)CC1` [Pimozide] returned a growth of 0.52 ± 0.043.
The figure for `CC(C)C[C@H](CN)CC(=O)O` [Pregabalin] is 0.614 ± 0.019; for `CN1[C@@H]2C[C@@H](OC(=O)[C@H](CO)c3ccccc3)C[C@H]1[C@@H]1O[C@@H]12` [Scopolamine hydrochloride] it is 0.469 ± 0.026.
`CC(CCc1ccccc1)NC(C)C(O)c1ccc(O)cc1` (stereo not given) [Nylidrin] gave a growth of 0.491 ± 0.052.
For the compound `CC(C)C[C@H]1C(=O)N2CCC[C@H]2[C@]2(O)O[C@](NC(=O)[C@@H]3C=C4c5cccc6[nH]c(Br)c(c56)C[C@H]4N(C)C3)(C(C)C)C(=O)N12` [Bromocryptine mesylate], the growth is 0.511 ± 0.046.
`c1ccc2nc(N3CCNCC3)ccc2c1` [Quipazine dimaleate salt] displayed a growth of 0.47 ± 0.0099.
Then `C=C1CC[C@@]2(O)[C@H]3Cc4ccc(O)c5c4[C@@]2(CCN3CC2CC2)[C@H]1O5` [Nalmefene hydrochloride], with 0.4625 ± 0.0046; and `C[C@@H]1CC[C@H]2[C@@H](C)C(=O)O[C@@H]3O[C@@]4(C)CC[C@@H]1[C@]32OO4` [Artemisinin], with 0.33 ± 0.0069; and `CC1C=CC=CCCC=CC=CC=CC=CC(OC2OC(C)C(O)C(N)C2O)CC2OC(O)(CC(O)C(O)CCC(O)CC(O)CC(O)CC(=O)OC(C)C(C)C1O)CC(O)C2C(=O)O` (stereo not given) [Nystatine], with 0.471 ± 0.021.
For the compound `O=C(NCNC(=O)NC1C(=O)NC(=O)N1CO)NC1C(=O)NC(=O)N1CO` (stereo not given) [Imidurea], the growth came to 0.545 ± 0.022.
The compound `CC(=O)O[C@H]1CC[C@@]2(C)C(=CC[C@@H]3[C@@H]2CC[C@]2(C)C(=O)CC[C@@H]32)C1` [Dehydroisoandosterone 3-acetate] registered a growth of 0.253 ± 0.0042.
On to `C=C1C[C@@H]2[C@H](CC[C@]3(C)C(=O)CC[C@@H]23)[C@@]2(C)C=CC(=O)C=C12` [Exemestane], for which the growth was 0.322 ± 0.0079.
